We go through 49 molecules from PubChem BioAssay AID485364 (National Center for Advancing Translational Sciences (NCATS), 2010).

In all, about 360,000 compounds went through this assay and about 11,000 (3.1%) were called active. About 4% were inconclusive and are not listed. The full list was thinned out, with actives kept by preference. A number with no mark means an inactive call. The call rests on the fitted dose curve; in most records, active means well fitted inhibition curve with a large enough effect; inconclusive means small, poorly fitted or top-dose-only effect; inactive means no such curve, though single readings can be large or run the other way.
On the % scale 0 is the no-effect control and ±100 the full control effect; potency means the concentration at half of the fitted maximal effect.

The test has as its target Schistosoma mansoni thioredoxin glutathione reductase (TGR) (UniProt Q962Y6). Kind of test: qHTS Assay for the Inhibitors of Schistosoma Mansoni Peroxiredoxins. Further: nearly all actives have a fitted effect of over 60% in size. To be noted: purified TGR, DTNB reduction, TNB absorbance 405 nm; series mostly up to 114 µM; activity change, negative = inhibition: at the top concentration. The source says: Schistosomiasis is a major neglected tropical disease that currently affects over 200 million. It is caused by different species of flatworms, such as Schistosoma mansoni. Over the last century, drugs to treat the disease have evolved from potassium antimonyl tartrate, artemisinin, oxamniquine, to praziquantel, with praziquantel remaining the universally-used single drug of choice over the past three decades. However, transmission rates have changed little with praziquantel, and there is evidence for the development of drug resistant parasites. Because there is currently no suitable alternative therapy available, there is an urgent need to identify new targets and drugs for schistosomiasis treatment. Thioredoxin glutathione reductase (TGR), one uniquely positioned S. mansoni enzyme, has been identified as a major component of the worms' distinct and compressed antioxidant "firewall". TGR is a multifunctional enzyme that catalyzes the interconversion between reduced and oxidized forms of both glutathione (GSH) and thioredoxins, thus making it an attractive new antiparasitic target. Recently, a quantitative high-throughput screen of the NIH Molecular Libraries Small Molecule Repository (MLSMR, ~71K at the time of the screen in 2007) was performed using an assay that targeted both TGR and peroxiredoxin2 (Prx2, an H2O2-reducing enzymatic component of the S. mansoni redox "firewall") by following the decrease of NADPH fluorescence. […] Additional mechanistic link between exogenous NO donation and parasitic injury for the oxadiazole-2-oxide class of compounds was also expanded and better defined. Although the screen addressed both TGR and Prx2, the assay required post-screen target deconvolution for further characterization of the actives. In addition, the fluorescence assay was also subject to fluorescence interference from compound library members. We have developed a 1536-well-based kinetic HTS assay to address TGR alone. The assay followed the reduction of 5, 5'-dithiobis (2-nitrobenzoic acid) (DTNB) (Ellman's reagent) by NADPH and measured the increase in absorbance at 412 nm of the reaction product, TNB. […] This assay format can be used to screen the current MLSMR collection (with >300K compounds available) to find novel TGR inhibitors. Furoxan is a good choice to serve as a positive control in the primary HTS assay.
Three microliters of reagents (100 uM NADPH and 20 nM TGR or 100 uM NADPH as no-enzyme control) were dispensed into 1,536-well black clear-bottomed plates. Compounds (23 nL) were transferred via Kalypsys pin tool equipped with 1536-pin array (10 nL slotted pins, V&P Scientific, San Diego, CA). The plates were then be incubated for 15 min at room temperature, and 1 uL aliquot of 500 uM NADPH were added, immediately followed by a 1 uL aliquot of 15 mM DTNB to start the reaction. The plate was transferred to a ViewLux high-throughput CCD imager (Perkin-Elmer, Wellesley, MA) where kinetic measurements of the TNB absorbance were acquired using a 405 excitation filter. Throughout the screen, reagent bottles and all liquid lines were made light-tight to minimize reagent degradation. All screening operations were performed on a fully integrated robotic system (Kalypsys, San Diego, CA) containing one RX-130 and two RX-90 anthropomorphic robotic arms (Staubli, Duncan, SC). Library plates were screened starting from the lowest and proceeding to the highest concentration, and a "double-dipping" step of the highest concentration was required to access higher concentrations of compounds. Vehicle-only plates, with DMSO being pin-transferred to the entire column 5-48 compound area, were inserted uniformly at the beginning and the end of each library in order to monitor for and record any shifts in the background, which can be affected by reagent dispensers or loss in enzyme activity overtime. […]
(qHTS replaces the single test concentration by a dilution series.)
As to `CC1(C)N=C(SCc2ccccc2Cl)c2ccccc2N1`, the “activity change, negative = inhibition” value is -1.4%.

As for `O=C(Nc1ccccc1N1CCCCC1)c1ccc2nccnc2c1`, the Potency is 79.4 µM (active).

As for `Cn1c(-c2ccc(F)cc2)cnc1SCC(=O)NNC(=O)Cc1ccccc1`, the activity change, negative = inhibition was -9.73% [at 57.1 µM].

Turning to `Cc1cc(C)n(CCNC(=O)CC2C(=O)NCCN2Cc2ccc(C)o2)n1` (centres undefined), the Potency is 39.8 µM (active).

Turning to `CC(C)c1ccc(C2C(C(=O)c3ccco3)=C(O)C(=O)N2CC2CCCO2)cc1` (centres undefined), the “activity change, negative = inhibition” value is 12.7%.

For `CC(C)C12CN3CC(C(C)C)(CN(C1)C3c1ccc(OCc3ccccc3)cc1)C2=O` (centres undefined), the “activity change, negative = inhibition” value is 1.3%.

On to `C=C(Br)CN1CCN(CC(=C)Br)CC1`, for which the Potency is 10 µM (active).

Turning to `COCC(C)n1c(C)cc(C(=O)COc2ccc(C)nc2[N+](=O)[O-])c1C` (centres undefined), the “activity change, negative = inhibition” value is 59.1%.

On to `C=CCNc1cnn(-c2ccc(C)cc2)c(=O)c1Cl`, for which the “activity change, negative = inhibition” value is 8.88%.

For `O=C(c1ccco1)N1CCN(CCOc2ccccc2)CC1`, the “activity change, negative = inhibition” value is 8.74%.

`CCOC(=O)c1ccc2c(c1)N(Cc1cccc(OC)c1)C(=O)c1ccccc1S2(=O)=O`: the “activity change, negative = inhibition” value is 26.6%.

As for `COc1cc(C(=S)N2CCOCC2)ccc1O`, the “activity change, negative = inhibition” value was 6.25%.

For `CCOc1ccc(NC(=O)Cn2c(=O)n(CCCC(=O)NCc3ccc4c(c3)OCO4)c(=O)c3ccccc32)cc1`, the “activity change, negative = inhibition” value is -0.638%.

Turning to `Cc1c(Cl)cccc1NC(=S)NCc1ccc2c(c1)OCO2`, the “activity change, negative = inhibition” value was 3.48%.

With `CCC1CCCCN1C(=O)Cn1c(=O)n(CCCCCC(=O)NCc2ccccc2)c(=O)c2sccc21` (centres undefined), the “activity change, negative = inhibition” value is -7.45%.

Consider `Cc1cccc(NC(=O)c2ccc3nc(C(C)C)oc3c2)c1C`, for which the “activity change, negative = inhibition” value was 1.6%.

Turning to `COc1ccccc1C(=O)NN1C(=O)C2C3C=CC(O3)C2C1=O` (centres undefined), the Potency is 17.8 µM (active).

As to `O=C(CSc1ccc(-c2ccccn2)nn1)Nc1ccccc1`, the “activity change, negative = inhibition” value was 1.31%.

With `CC1CCCN(Cc2nc3c(c(=O)n(C)c(=O)n3C)n2CC(=O)c2ccccc2)C1` (centres undefined), the “activity change, negative = inhibition” value is -0.23%.

Regarding `CC[C@]1(c2ccccc2OC)C(=O)N(C(=O)OC)N1C(=O)OC`, the Potency is 31.6 µM (active).

For `COc1ccc(OC)c(NC(=S)N2CCc3ccccc3C2)c1`, the “activity change, negative = inhibition” value was 9.21%.

With `COc1cccc(-c2nnc3n(CCc4ccccc4)c(=O)c4ccccc4n23)c1O`, the “activity change, negative = inhibition” value was -7.84%.

Consider `C=CCN(N=Nc1cccc([N+](=O)[O-])c1)c1cccc([N+](=O)[O-])c1`, for which the Potency is 20 µM (active).

Turning to `CCOc1cc(NS(=O)(=O)c2ccc(OC)cc2)c(OCC)cc1NC(C)=O`, the “activity change, negative = inhibition” value is 0%.

As to `COc1ccc(C2NC(=O)N(C)C3=C2C(=O)N(c2ccc(C(=O)O)cc2)C3)cc1` (centres undefined), the “activity change, negative = inhibition” value was 9.85%.

As for `CCCCCn1c(CCNC(=O)c2ccc(F)cc2)nc2ccccc21`, the “activity change, negative = inhibition” value was 0.666%.

`O=C(NCc1ccco1)C1CCCN(S(=O)(=O)c2ccccc2)C1` (centres undefined): the “activity change, negative = inhibition” value was 2.53%.

`O=C(/C=C/c1ccccc1)Nc1cc(-c2nc3cc(Cl)ccc3o2)ccc1Cl`: the “activity change, negative = inhibition” value is -1.37%.

`CC(C)(C)Nc1c(-c2cccs2)nc2ccccn12`: the Potency is 50.1 µM (active).

On to `COc1ccc(-c2nn3c(-c4ccc(OC)cc4)nnc3c3ccccc23)cc1`, for which the “activity change, negative = inhibition” value is 8.01%.

Turning to `Cc1cc(NC(=O)CS(=O)(=O)c2cn(C)c3ccccc23)no1`, the Potency is 28.2 µM (active).

As for `CCn1c(O)c2ccc(C(=O)N=NC(=O)c3cccnc3)cc2c1O`, the Potency is 100 µM (active).

Regarding `Cc1ccccc1CN1CCC(CNC(=O)c2c(C)oc3ncnc(N4CCCCC4)c23)CC1`, the “activity change, negative = inhibition” value was 9.84%.

For the molecule `COc1cccc(NC(=O)C(=O)NCC(c2ccc3c(c2)OCO3)N2CCN(C)CC2)c1` (centres undefined), the “activity change, negative = inhibition” value is 1.67%.

As for `C=CCn1c(SCC(=O)NC(=O)Cc2ccccc2)nc2ccccc2c1=O`, the Potency is 89.1 µM (active).

Take `O=C(CN1CCOCC1)N/N=C/c1ccc(-c2ccc(Br)cc2)o1`: the “activity change, negative = inhibition” value was 4.92%.

On to `O=c1cc(-c2ccccc2)nc(N2CCCCC2)[nH]1`, for which the “activity change, negative = inhibition” value was 0%.

As for `COC(=O)c1ccccc1NS(=O)(=O)c1ccc2c(c1)CCCN2C(C)=O`, the “activity change, negative = inhibition” value is 7.01%.

On to `CC(C)c1ccc(C2C(C#N)=C(N)Oc3c2oc(CO)cc3=O)cc1` (centres undefined), for which the “activity change, negative = inhibition” value was 17.8%.

Consider `N=C1C(c2nc3ccccc3s2)=C(O)CN1NC(=O)c1ccc([N+](=O)[O-])cc1`, for which the Potency was 12.6 µM (active).

Take `Cc1oc(-c2ccccc2F)nc1CS(=O)CC(=O)NCCN1CCCCC1C` (centres undefined): the “activity change, negative = inhibition” value was 3.86%.

Consider `CC(=O)Nc1ccc(S(=O)(=O)NC2(C(F)(F)F)C(=O)NC(C)=C2C#N)cc1` (centres undefined), for which the Potency was 39.8 µM (active).

As to `COc1ccc(-c2ccc(CCC(=O)O)n2-c2ccc(O)cc2)cc1`, the Potency was 39.8 µM (active).

On to `Cc1ccc2nc(COc3ccc(NC(=O)COc4ccccc4F)cc3)cc(=O)n2c1`, for which the “activity change, negative = inhibition” value was 2.09%.

With `O=C(Nc1ccccc1N1CCOCC1)c1csc2c1CCCC2`, the “activity change, negative = inhibition” value is -5.36%.

Turning to `O=C(CSc1nc2cc3c(cc2c(=O)n1CCC1=CCCCC1)OCO3)NCc1ccco1`, the “activity change, negative = inhibition” value was 10.1%.

As for `CN1CCN(S(=O)(=O)c2ccc(N3CCN(c4ccccc4O)CC3)c([N+](=O)[O-])c2)CC1`, the “activity change, negative = inhibition” value is -15.4%.

Take `O=C(NN1C(=O)C2C3C=CC(C3)C2C1=O)c1ccco1` (centres undefined): the “activity change, negative = inhibition” value is -12.2%.

As for `CCCCNC(=O)c1ccc2c(c1)NC(=O)C(C(C)C)N2` (centres undefined), the “activity change, negative = inhibition” value is -8.77%.
